In PubChem BioAssay AID652254 (National Center for Advancing Translational Sciences (NCATS), 2013):
Activity calls are given as the source filed them.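 Rule for the calls: active = potency for halving colony growth of 5 µM or lower; inconclusive = potency above 5 µM but below 10 µM; inactive = potency of 10 µM or higher.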

Experiment: qHTS for Inhibitors of Ubiquitin-specific Protease USP2a Using CHOP2 as the Reporter: Clonogenic Assay
Settings: clonogenic colony formation, crystal violet, 10 days
Excerpt: Homeostasis of cellular proteins is maintained through a combination of synthesis and degradation. The pathway that accounts for the majority of protein degradation is the ubiquitin-proteasomal pathway. Ubiquitin (Ub) is highly conserved in all cells and the generation of a multi-Ub chain typically targets proteins for degradation by the proteasome. However, ubiquitination is highly reversible and dynamic. Deubiquitination, the reverse process, is catalyzed through the action of enzymes referred to as isopeptidases or deubiquitinating enzymes (DUBs). This group of enzymes is collectively responsible for maintaining adequate pools of free ubiquitin and regulating the ubiquitination status of cellular proteins. […] To further visualize and quantitate the effect of compounds on cell proliferation, a colony forming or clonogenic assay was performed in 6-well plates using HCT116 cells. […] The colonies were visualized on the Typhoon imager (GE) using Cy5 detection, and quantitated with the associated software. […]
2 mL 300 cells/well were dispensed into a 6-well plate in DMEM with 10% FBS and 1% Pen-Strep and then incubated for 48 hours at 37 deg C, 5% CO2. […] The plate is dried overnight and then read on a GE Typhoon FLA 9500 in end-point mode (Ex 635, Em Long-Pass Red Filter)

Structure (SMILES)	Potency
Cc1ccc(S(=O)(=O)Nc2cc(C(F)(F)F)ccc2C(=O)Nc2nc(-c3ccccc3)cs2)cc1	3.6 µM (active)
